Sfp PPTase inh: Sfp phosphopantetheinyl transferase inhibition. Biochemical Sfp PPTase activity, qHTS. Q9F4F7. Potency, µM, hits mostly inhibitors. AID 1490. actives 3.5% (n = 310,000);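 further: the enzyme is Sfp with the accession as filed and its product quenches rhodamine fluorescence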
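With Hepes-Na pH 7.6 buffer containing 10 mM MgCl2, Sfp (15 nM) modified BHQ-2-YbbR (12.5 uM) using rhodamine-CoA (5 uM). Two reads 30 minutes apart at 525/598 nm yielded each well's rate.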
PLK1 PBD block: blocks phosphopeptide binding to human PLK1 polo-box domain. P53350. Potency, µM, most hits filed as inhibitors. actives 2.8% (n = 360,000). Plk1 PBD binding of FITC phosphopeptide, fluorescence polarization. AID 720504; further: series mostly up to about 57 µM; nearly all actives have a fitted effect of over 65% in size
TrxR1 substrate: substrates of rat thioredoxin reductase 1 | Potency, µM (series often up to 114 µM) | purified TrxR1 substrate turnover, NADPH consumption readout | actives 0.01% (n = 390,000) | O89049; further: nearly all actives have a fitted effect of over 50% in size
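Rat TrxR1, dispensed at 90 nM, was prereduced with 400 uM NADPH (final) for 5 min at ~22 deg C, then incubated with compound 15 min before 400 uM selenite. A first-read NADPH fluorescence drop versus no-compound background flagged substrates.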
rTrxR1 inhibitor: rat TrxR1 inhibition; AID 588453; Potency, µM (highest dose often 114 µM), actives largely listed as inhibitors; O89049; actives 1% (n = 390,000); recombinant rTrxR1, NADPH fluorescence consumption, selenite substrate; further: nearly all actives have a fitted effect of over 65% in size
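Rat TrxR1 (90 nM in the dispensed reagent) was pre-reduced with 400 uM NADPH for 5 min at room temperature, then incubated with compound for 15 min. After 400 uM selenite was added, NADPH fluorescence (Ex 340/Em 450 nm) was followed for 8 min.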
VDR inh: vitamin D3 receptor (human) inhibition | AID 504847 | Potency, µM, hits mostly inhibitors | actives 0.93% (n = 400,000) | VDR-SRC2-3 peptide fluorescence polarization, 2 h
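Fluorescence polarization assay measuring small-molecule disruption of VDR binding to the coregulator peptide SRC2-3. Compounds were pin-transferred (23 nl) into the reagent mix and incubated 2 h at room temperature before reading.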
IDH1 R132H inh: blocks human mutant IDH1 R132H enzyme. IDH1-R132H enzyme, NADPH consumption, diaphorase/resazurin fluorescence. Potency, µM (titrated, usually from 76.6 µM), hits mostly inhibitors. actives 0.093% (n = 390,000). AID 602179; further: nearly all actives have a fitted effect of over 65% in size
Target sequence (O75874 whole entry R132H, stated change not applied): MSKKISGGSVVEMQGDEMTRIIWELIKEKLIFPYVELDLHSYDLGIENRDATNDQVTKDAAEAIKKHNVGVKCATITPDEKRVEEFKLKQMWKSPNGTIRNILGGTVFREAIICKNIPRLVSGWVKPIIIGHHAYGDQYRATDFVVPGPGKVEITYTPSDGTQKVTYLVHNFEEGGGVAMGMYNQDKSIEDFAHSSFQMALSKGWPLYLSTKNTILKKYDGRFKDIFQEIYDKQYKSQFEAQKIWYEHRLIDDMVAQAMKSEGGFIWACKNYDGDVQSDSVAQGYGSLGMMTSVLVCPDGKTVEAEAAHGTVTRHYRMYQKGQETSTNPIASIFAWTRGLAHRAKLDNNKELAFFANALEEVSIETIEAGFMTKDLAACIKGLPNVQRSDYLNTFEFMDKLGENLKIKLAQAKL
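IDH1-R132H (0.5 ug/mL) preincubated 30 min with compound, then NADPH (0.016 mM) and alpha-KG (2 mM) added; 80 min at RT, pH 7.5. Remaining NADPH coupled via diaphorase/resazurin to fluorescence (540/590 nm); concentration-response curves normalized to no-enzyme control.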
Hits are given with their value; n = inactive; u = inconclusive; x = no result shown. Most compounds without a hit are left out; they make up all but 5.2% or so of the library. The call rests on the fitted dose curve; in most records, active means well fitted curve in the direction sought with a large enough effect; inconclusive means small, poorly fitted or top-dose-only effect, or another doubt; inactive means no such curve, though single readings can be large; an effect the other way counts as inactive or inconclusive.

SMILES	Sfp PPTase inh	PLK1 PBD block	TrxR1 substrate	rTrxR1 inhibitor	VDR inh	IDH1 R132H inh
C/C(O)=C(\N=Nc1cc(C)ccc1O)C(N)=O	n	30µM	n	n	n	n
COc1ccc(/C=C2\SC(=S)N(CCC(=O)N3CCOCC3)C2=O)cc1	n	n	n	n	n	n
COc1ccc(CNc2oc(-c3ccc(COc4ccccc4C)o3)nc2C#N)cc1	x	x	n	n	n	n
Clc1ccccc1-c1nc(-n2ccnc2)c2ccccc2n1	n	x	x	x	56.2µM	x
c1ccc2c(C3=NNC(=NC4CC4)SC3)c[nH]c2c1	u	n	n	n	u	n
N#CC1(NC(=O)COC(=O)c2cc(O)c3ccccc3c2O)CCCCC1	x	6.7µM	n	28.2µM	44.7µM	n
Cc1ccc(C)c(NC(=O)CCC(=O)N/N=C/c2ccc[nH]2)c1	n	n	n	u	n	n
O=C(CN1C(=O)COc2ccc(S(=O)(=O)NC3CCCC3)cc21)Nc1ccc(Cl)cc1F	x	x	n	n	n	n
S=c1[nH]nc(-c2ccccc2)o1	n	29.9µM	n	n	n	n
Cc1ccc2c(CC(=O)Nc3ccc(S(=O)(=O)N4CCC(C)CC4)cc3)coc2c1	x	x	n	n	n	n
CCCCOc1ccc(C2/C(=C(/O)c3ccc4c(c3)CC(C)O4)C(=O)C(=O)N2CCCN2CCOCC2)cc1OC (stereo not drawn)	n	n	n	n	n	n
CCOc1cc(CNCCc2ccc(S(N)(=O)=O)cc2)ccc1OCc1ccccc1	11µM	n	n	n	n	n
O=C(NCc1ccccc1)C(=O)Nc1ccc2nc3n(c(=O)c2c1)CCCCC3	x	x	n	n	n	n
CCOC(=O)c1scc(-c2ccc(C)cc2)c1S(=O)(=O)Nc1ccc(F)c(F)c1	x	x	n	n	n	n
O=C(Nc1nc2c(F)cc(F)cc2s1)C1CC(=O)N(Cc2ccco2)C1 (stereo not drawn)	10µM	u	n	50.1µM	u	n
CCCC(C(=O)NC1CCCC1)N(CC1CCCO1)C(=O)CNS(=O)(=O)c1ccc(F)cc1 (stereo not drawn)	n	n	n	n	n	n
COc1cccc(NC(=O)Nc2cc(C(=O)NC(C)C)ccc2N2CC3CC(C2)c2cccc(=O)n2C3)c1 (stereo not drawn)	n	3.77µM	n	n	n	n
COc1ccc(C(=O)COC(=O)CCN2C(=O)C3C4CCC(C4)C3C2=O)cc1 (stereo not drawn)	n	n	n	n	n	n
CC(=O)c1ccc(C2C=CC(O)C(CO)O2)cc1 (stereo not drawn)	n	x	x	x	x	x
CSC1=N/C(=C\c2ccc(F)cc2)C(=O)S1	n	n	n	n	n	n
CC1(Oc2ccc3ccccc3c2)CCN(Cc2cccn2-c2nccs2)C1 (stereo not drawn)	x	n	x	x	x	x
Oc1c(CN2CCc3ccccc3C2)cc(Cl)c2cccnc12	n	30µM	n	u	n	n
CCCn1c(=O)c(C(=O)NCCc2ccccc2)c(O)c2ccccc21	n	n	n	n	n	n
O=C1c2ccccc2C(=O)N1CCCc1nc(-c2ccccn2)no1	n	30µM	n	n	n	n
CCCCOC(=O)c1ccc(NC(=O)c2sc3nc(C)cc(C)c3c2N)cc1	x	x	n	n	n	n
SMILES	Sfp PPTase inh	PLK1 PBD block	TrxR1 substrate	rTrxR1 inhibitor	VDR inh	IDH1 R132H inh
COc1cccc(C(c2nnnn2CC2CCCO2)N2CCN(C(=O)c3ccco3)CC2)c1OC (stereo not drawn)	n	n	n	n	n	n
CCSC1(SCC)N=C(N)C2(C#N)C(c3ccccc3)NC3=C(CCC3)C12C#N (stereo not drawn)	n	n	n	u	n	n
CN1CCN(C2CCN(Cc3ccc(O)c4ncccc34)CC2)CC1	x	x	n	u	n	x
O=C(OCC(=O)N1CCN(c2ccc(F)cc2)CC1)c1cnc2ccccc2n1	x	n	n	n	n	n
Nc1ccc2nn(-c3ccccc3)nc2c1	n	21µM	n	n	n	n
CCOC(=O)c1ccc(N2C(=O)CC(SCC(=O)Nc3ccc(S(N)(=O)=O)cc3)C2=O)cc1 (stereo not drawn)	n	30µM	n	n	u	n
Cc1ccccc1S(=O)(=O)NC1OC(=O)C(Cl)=C1Cl (stereo not drawn)	n	u	n	13µM	u	n
COc1ccc(C(=O)[C@H]2[C@H]3C(=O)N(c4ccc(OC(C)=O)cc4)C(=O)[C@H]3C3C=CC=NN32)cc1 (stereo partly drawn)	n	n	n	n	n	n
CS(=O)(=O)N1CCC2(CC1)CN(C(=O)Nc1cccc(C#N)c1)C2	n	x	x	x	n	x

High-throughput results deposited in PubChem by National Center for Advancing Translational Sciences (NCATS).
